Data: PubChem BioAssay AID686978 (National Center for Advancing Translational Sciences (NCATS), 2013)
“And” between values parts separate entries of the source, which are not always exact repeats. Equal values may be shown once. About 64,000 (15%) of roughly 420,000 compounds were called active. Roughly 27% stayed inconclusive and do not appear here. A selection follows. Values without a mark were called inactive. Calls follow the shape of the dose curve; as a rule, active = well fitted inhibition curve with a large enough effect; inconclusive = small, poorly fitted or top-dose-only effect; inactive = flat fitted curve, though single readings scatter.

Experiment: qHTS for Inhibitors of human tyrosyl-DNA phosphodiesterase 1 (TDP1): qHTS in cells in absence of CPT; also: nearly all actives have a fitted effect of over 55% in size
Details: DT40 Tdp1-/- hTDP1 cells, no CPT, ATP luminescence, 48 h; activity change, negative = growth inhibition: at 46.2 µM (top of the series)
Method in brief: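 Readout: luminescence from CellTiter-Glo after 30 min in the dark at RT. Cells: DT40 Tdp1-/- with stable hTDP1, 400/well. Exposure: compounds alone, ≥48 hr, 37 °C.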
% is scaled to controls: 0 for no effect and ±100 for the full control effect; potency is read from the fitted curve at half-maximal effect.

Compound | activity change, negative = growth inhibition [%] | Potency
CN(C)CCN(C(=O)C1CCCCC1)c1nc2cc3c(cc2s1)OCO3 | -3.74 | 
O=c1c(-c2ccc(F)c(F)c2)nc2cncnc2n1-c1ccccc1 | -15.4 | 
CN(C)c1ccc(C2N(C)C(=O)c3ccccc3N2C)cc1 (configuration not stated) | -15 | 
COc1ccc(-c2cc(C(F)(F)F)n3nc(-c4ccccc4)cc3n2)cc1OC |  | 16.4 µM (active)
O=C(CSc1nnc(-c2ccoc2)o1)N1CCOCC1 | -1.48 | 
COc1ccc2c(c1OC)C(=O)OC2c1c(O)nc(SC)n(-c2ccccc2)c1=O (configuration not stated) | 2.17 | 
CCOC(=O)N1CCN(C(=O)c2cn(C)c3ccc(S(=O)(=O)N(CC)CC)cc3c2=O)CC1 | 11.6 | 
Cc1cc2nc3n(c2cc1C)CC1CC(C(=O)NCCC(C)C)N(C)C31 (configuration not stated) | -8.55 | 
CCOc1ccc(N2C(=O)CC(N(O)c3ccccc3)C2=O)cc1 (configuration not stated) | -1.45 | 
CCCN=C1NC(=O)C(CC(=O)NCCc2ccc(OC)c(OC)c2)S1 (configuration not stated) | 9.83 | 
CCc1nccn1S(=O)(=O)c1cc(Br)ccc1Br | -5.02 | 
O=C(Nc1ccc2c(c1)OCO2)c1ccc(N2C(=O)c3ccccc3C2=O)cc1 | -6.15 | 
CCCCn1c(N)c(N(CC)C(=O)c2ccccc2C(F)(F)F)c(=O)[nH]c1=O | 3.68 | 
c1coc(CNc2ncnc3ccccc23)c1 |  | 12.6 µM (active) and 5.17 µM (active)
C/C(=N\OC(=O)c1ccccc1)c1c(C)nc2cc(C)ccn12 | 1.66 | 
CCCc1ccc(OCCNC(=O)c2ccco2)cc1 |  | inactive
COc1ccc2cc(-c3nc(Cl)c4c5c(sc4n3)CC(C)CC5)c(=O)oc2c1 (configuration not stated) | -12.7 | 
c1ccc(CN=C2Nc3ccccc3CS2)nc1 | -15.1 | 
Cc1cc(C(=O)CSc2nc(N)cc(=O)[nH]2)c(C)n1Cc1ccco1 |  | 0.82 µM (active)

Compound | activity change, negative = growth inhibition [%] | Potency
CCOc1ccc(CCNC(=O)c2ccc3c(c2)sc2nc(-c4ccc(F)cc4)cn23)cc1OCC |  | 5.8 µM (active)
O=C(O/N=C(/c1ccccc1)c1ccncc1)c1ccccc1[N+](=O)[O-] | -19.9 | 
CC/C(=N\O)C(C)(C)/[N+]([O-])=C/c1ccc(Br)cc1 | 0.798 | 
CCc1c(SCCC(=O)O)nc2ccccc2c1C | 1.49 | 
CCN(CC)S(=O)(=O)c1ccc(N(C)CCc2ccc(OC)c(OC)c2)nc1 |  | 20.6 µM (active)
CCOc1ccc(NC(=O)Cn2c(C)ccc(C#N)c2=O)cc1 | 0.582 | 
O=C(Nc1ccon1)c1nc[nH]c1C(=O)NCc1ccccc1 | -23.3 | 
CCCCN1C(=S)NC[C@@H]1C(C)CC (some centres not stated) | -7.9 | 
C=CCN(CC=C)C(=O)COC(=O)c1n[nH]c2ccccc12 | 2.16 | 
O=C(Nc1ccccc1C(=O)N1CCCCCC1)c1ccccc1Cl | -4.37 | 
Cn1nc(C(F)(F)F)c2cc(C(=O)N3CCOCC3)sc21 | -9.2 | 
CN(C(=O)CCNC(=O)Cn1ccc2ccccc2c1=O)c1ccc(Br)cc1 | 3.44 | 
COc1ccc(C)cc1N(CC(=O)NC(C)c1ccccc1)S(C)(=O)=O (configuration not stated) | 1.25 | 
Cc1nc(SCC(=O)Nc2ccc(C(=O)O)cc2)n[nH]1 | -3.23 | 
Cc1cc(C)c(S(=O)(=O)c2ccccc2)c(OC(=O)c2c(F)cccc2Cl)n1 | -16.8 | 
COc1cc2c(cc1OC)C(c1ccc(C)o1)CC(=O)N2 (configuration not stated) | -4.53 | 
CC(=O)Nc1cncc(-c2ccccc2CO)n1 | 0.247 | 
Cc1ccc(C(=O)Nc2ccc(C(=O)O)cc2)cc1S(=O)(=O)Nc1ccccc1 | 0.751 | 
CCOC(=O)C1(Cc2ccccc2C)CCCN(C(=O)CN2C(=O)CSC2=O)C1 (configuration not stated) | -8.61 | 

Compound | activity change, negative = growth inhibition [%] | Potency
COc1ccc(C(CC(=O)c2ccccc2)S(=O)(=O)c2ccccc2)cc1 (configuration not stated) |  | 18.4 µM (active)
CCC/C(O)=C1\C(=O)CC(C)(C)CC1=Nc1ccccc1OC |  | 14.6 µM (active)
O=C(N[C@H]1C/C=C\C(c2cccc(F)c2)N(Cc2ccccc2)C(=O)C1)OCC1c2ccccc2-c2ccccc21 (some centres not stated) |  | 20.6 µM (active)
O=C(NC(Cc1ccccc1)C(=O)N1CCCC(C(F)(F)F)C1)c1ccccc1 (configuration not stated) | -7.09 | 
CC1(C)CC(=O)C=C(NCCCNC2CCCCC2)C1 | -0.22 | 
CCOc1ccc(CCNC(=O)Nc2ccccc2)cc1OCC | -29.6 | 
Cc1nn(Cc2ccccc2)c(C)c1C(=O)N1CCN(CC(=O)Nc2ccccc2Cl)CC1 |  | 23.1 µM (active)
CCOC(=O)c1cc2cc(-c3c(C(=O)OCC)oc4cc(O)cc(O)c4c3=O)ccc2o1 |  | 23.1 µM (active)
Cc1cccc(N(C)C(=O)CS(=O)(=O)c2cccc3nsnc23)c1 | -12.2 | 
CSc1nc(N(C)NC(=O)c2cccc(C)c2)c2ccccc2n1 |  | 0.0146 µM (active)
COc1ccc(CN2C3CCCC2CC(NC(=O)c2cccc(F)c2)C3)cc1 (configuration not stated) | -4.72 | 
Cc1cc2cc(CNC(=O)c3cccs3)ccc2[nH]1 | -9.84 | 
CCC(C)(C(=O)Nc1ccccc1C)N(C(=O)CNC(C)=O)c1ccc(C)cc1 (configuration not stated) | -15.5 | 
CN(C(=O)COC(=O)c1ccc(Br)o1)c1c(N)n(Cc2ccccc2)c(=O)[nH]c1=O | -17.2 | 
CCOC(=O)Cn1c(O)c(N=NC(=O)CNC(=O)Cc2ccccc2)c2ccccc21 | -27.3 | 
O=C(O)CC/C(=C\c1cc2c(cc1Br)OCO2)c1nc2ccccc2s1 | -10.6 | 
C=CC(C1=CC(=O)C=CC1=O)c1ccc(O)cc1 (configuration not stated) |  | 1.84 µM (active)
CCC(C)NC(=O)C1c2ccccc2C(=O)N1Cc1ccccc1 (configuration not stated) | 14.2 | 
COc1ccc(C(C)C)cc1S(=O)(=O)Nc1ncn[nH]1 | 6.42 | 
